In PubChem BioAssay AID1619 (SRMLSC, 2009):
Several values for one entry are separate records, joined by “and”; a condition that tells them apart may be missing. Equal entries are not always repeated. The whole screen tested about 220,000 compounds, of which about 830 (0.38%) were called active.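 How the source made its calls: active means compound inhibiting the enzyme by more than half at any dose during confirmatory dose-response retesting; inconclusive means strong single-dose inhibitors picked by rank but not retested; inactive means the rest.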 A selection follows. Measured potencies and affinities stand elsewhere.

Target: Leucine aminopeptidase (Plasmodium falciparum (isolate 3D7)) (UniProt Q8IL11)
Sequence (Q8IL11 whole entry, looked up): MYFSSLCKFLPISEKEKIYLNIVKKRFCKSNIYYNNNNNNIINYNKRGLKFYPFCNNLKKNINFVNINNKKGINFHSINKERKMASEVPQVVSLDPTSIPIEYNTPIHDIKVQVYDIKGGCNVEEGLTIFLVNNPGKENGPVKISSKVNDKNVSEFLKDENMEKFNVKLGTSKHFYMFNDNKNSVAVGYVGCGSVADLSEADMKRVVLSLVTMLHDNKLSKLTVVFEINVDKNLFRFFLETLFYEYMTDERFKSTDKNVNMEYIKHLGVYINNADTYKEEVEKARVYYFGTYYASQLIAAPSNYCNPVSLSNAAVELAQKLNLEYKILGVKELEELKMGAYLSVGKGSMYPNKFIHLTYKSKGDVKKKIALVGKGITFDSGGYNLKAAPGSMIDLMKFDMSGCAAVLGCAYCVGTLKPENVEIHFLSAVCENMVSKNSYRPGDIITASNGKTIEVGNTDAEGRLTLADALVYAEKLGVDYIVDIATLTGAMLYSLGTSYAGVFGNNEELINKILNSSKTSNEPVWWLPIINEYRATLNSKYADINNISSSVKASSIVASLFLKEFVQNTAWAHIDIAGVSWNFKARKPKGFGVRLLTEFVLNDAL
Assay: P. falciparum M17LAP inhibitors, primary screen, biochemical, fluorogenic H-Leu-NHMec substrate, 1536-well (AID 1619);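 further: plate controls were full reaction with DMSO carrier for no effect and no enzyme background for full effect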
Details: recombinant M17LAP, H-Leu-NHMec fluorogenic kinetic assay; at 30 µM; hits give high values

inhibition, inactive:
CCCc1cc(=O)oc2cc(OCC(=O)Nc3cc(C)on3)ccc12 -41.2%
CCNS(=O)(=O)c1ccc2c(c1)n(C)c(=O)n2C 6.77%
[O-]/C(=C(\C(=S)Nc1ccccc1F)[n+]1ccccc1)c1ccc(-c2ccccc2)cc1 -0.96%
CCc1ccc(N(C(=O)c2snc(C(N)=O)c2N)C(C(=O)NCC2CCCO2)c2cccs2)cc1 (configuration not stated) -0.4%
Cn1ncc([N+](=O)[O-])c1C(=O)Nc1nc2ccccc2n1CCN1CCCCC1 48.4%
Cc1ccc(NC(=O)COC(=O)Cc2ccsc2)cc1S(=O)(=O)N(C)C 3.8%
CCOC(=O)c1cc(=O)n2nc(-c3ccc(C)cc3)nc2s1 10.8%
CCOC(=O)c1ccc(NC(=O)Cn2nnc(-c3ccccc3F)n2)cc1 -13.6%
CC(C)Cn1c(N)c(C(=O)COC(=O)c2cc(F)cc(F)c2)c(=O)n(C)c1=O 3.99%
CCOc1ccc(C2/C(=C(\O)c3ccc(OC)c(OC)c3)C(=O)C(=O)N2c2cc(C)on2)cc1OC (configuration not stated) 25.9%
C=CCn1c(-c2cccc(OCC)c2)n[nH]c1=S -4.71%
CCOc1cccc(-c2cc(C(=O)NN)[nH]n2)c1 3.47%
Cc1ccc(C(=O)NC2CCCCNC2=O)cc1C (configuration not stated) 4.43%
Cc1ccc(Cl)cc1NC(=O)N(C)CCO -0.32%
O=C(O)Cn1cc(C(=S)N2CCOCC2)c2ccccc21 4.61%
O=C(O)Cn1cc(/C=C2/SC(=O)N(CC(=O)N3CCCCCC3)C2=O)c2ccccc21 36.6%
O=C(Cn1cc(C(=S)N2CCOCC2)c2ccccc21)N1CCOCC1 1.74%
O=Cc1cn(CC(=O)N2CCOCC2)c2ccccc12 13.4%
O=C(NCc1ccccc1C(F)(F)F)C1CC(c2ccc(C(F)(F)F)cc2)=NO1 (configuration not stated) -1.15%
Cc1ccc(CNC(=O)c2ccc3c(=O)n4c(-c5ccc(C)cc5)csc4nc3c2)cc1 4.76%
COC(=O)c1c(C)[nH]c(C(=O)NCc2ccco2)c1C -0.45%
CCC(=O)N(Cc1cc(=O)[nH]c2ccccc12)c1cccc(C)c1 -6.5%
Cc1ccc(-c2cc3nc(-c4ccccc4)cc(N4CCOCC4)n3n2)cc1 -15.5%
O=c1cc(-c2ccc(Br)cc2)[nH][nH]1 6.69%
O=c1cc(-c2ccc(C3CCCCC3)cc2)[nH][nH]1 1.14%
O=c1[nH]c(-c2ccc(Cl)cc2)cs1 -0.58%
CC(C)Cc1ccc(-c2cc(=O)[nH][nH]2)cc1 3.83%
O=c1c(OC2OC(CO)C(O)C(O)C2O)c(-c2ccc(O)c(O)c2)oc2cc(O)cc(O)c12 (configuration not stated) 31%
O=c1c(O[C@@H]2O[C@H](CO)[C@H](O)[C@H](O)[C@H]2O)c(-c2ccc(O)c(O)c2)oc2cc(O)cc(O)c12 -6.93%
O=C(c1ccc(Br)cc1)N(C1=NCCCCS1)c1ccccc1 -5.89%
CC(Oc1ccc(NC(=O)c2ccco2)cc1)C(=O)N1c2ccccc2CC1C (configuration not stated) -7.91%
CCOC(=O)c1c(N)c2cc([N+](=O)[O-])cnc2n1C -0.26%
COC(=O)CSc1nnc(-c2ccc(NS(=O)(=O)c3ccccc3)cc2)o1 55.1%
CCc1nnc(NC(=O)CSc2nnc(-c3ccco3)o2)s1 4.71%
O=C(NCC1CCCO1)c1ccc(NS(=O)(=O)c2ccccc2)cc1 (configuration not stated) -3.12%
O=C(CSc1nnc(-c2ccc(S(=O)(=O)N3CCCC3)cc2)o1)NCC1CCCO1 (configuration not stated) -1.86%
Cc1cc(NC(=O)Nc2ccc(C)c(C)c2)no1 1.89%
O=C1c2cccc3c([N+](=O)[O-])ccc(c23)C(=O)N1CCc1ccccn1 3.49%
Cc1cccc(OCCOC(=O)C2CCN(S(=O)(=O)c3cccs3)CC2)c1 -6.82%
COc1ccc(C(C)NC(=O)c2cccc([N+](=O)[O-])c2)cc1OC (configuration not stated) 1.09%
COc1ccc(NC(=S)N/C(=N/S(=O)(=O)c2ccc(C)cc2)c2ccccc2)cc1 -2.37%
CCOC(=O)c1cn(Cc2ccccc2)nn1 -4.7%
OC1(c2ccccc2)CCN(Cc2ccccc2)CC1 11.4%
Cc1ccc(-n2cc(CN3CCN(C(=O)c4ncn[nH]4)CC3)c(-c3ccc(F)cc3)n2)cc1 5.18%
CCOc1ccc(N2C(=O)CC(SCC(=O)O)C2=O)cc1 (configuration not stated) 11.6%
COC(=O)c1ccc(N2C(=O)CC(SCCN)C2=O)cc1 (configuration not stated) 6.69%
CCCOc1ccc(N2C(=O)CC(SCc3nc4ccccc4[nH]3)C2=O)cc1 (configuration not stated) 9.24%
CCCOc1ccc(N2C(=O)CC(SCCc3nc4ccccc4[nH]3)C2=O)cc1 (configuration not stated) 0.77%
O=c1[nH]c2cccnc2n1-c1cccc([N+](=O)[O-])c1 -2.76%
Fc1ccc(OCc2nc(-c3cccs3)no2)cc1 -5.15%
O=C(Cn1cnc2c(cnn2-c2ccc(Cl)cc2)c1=O)NCC1CCCO1 (configuration not stated) 8.72%
COc1ccc(C2CC(=O)C=C(NCc3ccc4c(c3)OCO4)C2)cc1 (configuration not stated) 8.48%
CCN(CC)c1nc(C)c(C(C)=O)cc1C#N 3.26%
COc1ccccc1N1CCN(S(=O)(=O)Cc2ccccc2Cl)CC1 3.75%
COc1ccc(NC(=O)C(c2ccc(C)cc2)N(C)C(=O)c2cnccn2)cc1 (configuration not stated) 1.36%
C/C(=N\NC(=O)CCc1c(C)n[nH]c1C)c1ccc([N+](=O)[O-])cc1 6.88%
C/C(=N/NC(=O)CC(=O)N/N=C(\C)c1ccc([N+](=O)[O-])cc1)c1ccc([N+](=O)[O-])cc1 9.49%
C/C(=N\NC(=O)CC1N=C(Cc2ccccc2)NNC1=O)c1ccccc1 (configuration not stated) 1.8%
C/C(=N\NC(=O)CNc1ccccc1)c1ccccc1 -12.8%
Cc1ccc(S(=O)(=O)/N=C(\N)Nc2nc(C)c3cc(C)c(C)cc3n2)cc1 6.15%
O=C(CCSc1ccccc1)Nc1ccc(OCc2ccccc2)cc1 3.34%
COc1ccc(-c2nnc(SCC(=O)N/N=C/c3ccccc3C(=O)O)n2-c2ccccc2)cc1 -3.16%
COc1cc(/C=C(/C#N)c2nc3ccccc3[nH]2)ccc1OCc1ccc(C(=O)O)o1 -33.5%
COc1cc(/C=C(/C#N)c2ccc(F)cc2)ccc1OCc1ccc(C(=O)O)o1 34.9%
N#C/C(=C/c1ccc(OCc2ccc(C(=O)O)cc2)c(Br)c1)c1cccc(F)c1 7.71%
COC(=O)c1ccc(COc2ccc(/C=C(\C#N)c3nc4ccccc4[nH]3)cc2OC)o1 -3.19%
COc1ccc(NC(=O)Cc2c(F)cccc2Cl)c(OC)c1 -1.9%
COc1ccc(NC(=O)COC(=O)Cc2c(F)cccc2Cl)cc1 5.4%
COC(=O)CSc1nc(NC#N)nc(NC(C)(C)C)n1 4.9%
COc1ccc(-c2cc(C)nc(SCc3cccc(C(=O)O)c3)n2)cc1 38.6%
Cn1sc(NC(=O)c2cccc(Cl)c2)nc1=O 12.3%
Cn1sc(NC(=O)c2ccc(Cl)cc2)nc1=O 0.57%
O=C(Nc1nc(=O)n(C(=O)c2cccc(C(F)(F)F)c2)s1)c1ccccc1 22.5%
O=C(Nc1nc2ccccc2s1)c1ccccc1 0.27%
Cc1ccc(C(=O)Nc2nc(=O)[nH]s2)cc1 -1.57% and 13.4%
Cc1ccc(C(=O)Nc2nc(=O)n(C(=O)c3ccccc3C)s2)cc1 31.9%
Cn1sc(NC(=O)c2ccccc2Cl)nc1=O -13.2%
Cc1ccc(C(=O)Nc2nc(=O)n(C)s2)cc1 4.51%
CCN(CC)CCCN1C(=O)CSC1c1ccc2c(c1)OCO2 (configuration not stated) 20.1%
O=C(NNC(=O)c1ccc(Br)o1)c1ccc(NC(=O)c2ccccc2)cc1 -6.75%
COCCCN(C(=S)NC(=O)c1ccc(C(C)(C)C)cc1)c1c(N)n(Cc2ccccc2)c(=O)[nH]c1=O 16.9%
Cc1ccc(C)c(Cn2c(=O)n(CCCC(=O)NCc3ccco3)c(=O)c3ccccc32)c1 10%
Cc1csc2nc(CCNS(=O)(=O)c3cccs3)cn12 -4.9%
O=C(NCc1ccccc1)C1=C[C@@H](c2ccc(Br)cc2)C[C@@H](OCc2ccc(CO)cc2)O1 7.8%
CCCc1[nH]nc2c1C(c1cn[nH]c1-c1ccc(F)cc1)C(C#N)=C(N)O2 (configuration not stated) 29.9%
C=CCN(c1ccccc1)S(=O)(=O)c1cc(C(=O)NC2=NCCS2)ccc1Cl -0.31%
CC(C)Oc1cccc(C(=O)C2CCCN(Cc3cccn3-c3cccnc3)C2)c1 (configuration not stated) 4.62%
O=C(COc1ccc(Br)cc1)Nc1nnc(-c2cccnc2)s1 -6.24%
Cc1ccc(C(=O)/C=C/c2c[nH]c3ccccc23)cc1 5.88%
COCCCNC(=O)c1ccccc1NS(C)(=O)=O -1.32%
CCOC(=O)C1CCN(S(=O)(=O)c2cnc[nH]2)CC1 3.88%
CC1CN(C(=S)c2cccc([N+](=O)[O-])c2)CC(C)O1 (configuration not stated) 4.78%
